# TDP1 cell noCPT: qHTS for Inhibitors of human tyrosyl-DNA phosphodiesterase 1 (TDP1): qHTS in cells in absence of CPT; DT40 Tdp1-/- hTDP1 cells, no CPT, ATP luminescence, 48 h; Potency, µM (highest dose often 46.2 µM), inactives show at the top dose activity change, negative = growth inhibition, most hits filed as inhibitors; actives 15% (n = 420,000); further: potency means the concentration at half of the fitted maximal effect; on the % scale 0 is the no-effect control and ±100 the full control effect; nearly all actives have a fitted effect of over 55% in size
#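 Growth kinetics read by CellTiter-Glo luminescence after ≥48 hr at 37 °C. Cells: DT40 Tdp1-/- stably carrying human TDP1, 400 per well, compound exposure in the absence of CPT (DMSO vehicle).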
# BCR signal inh: inhibitors of chronic active B-cell receptor signaling; ABC-DLBCL IkBa-CBG/CBR reporter, luminescence ratio, 4 h; Potency, µM (doses to about 46.1 µM), for inactives: at the highest dose activity change, negative = inhibition, most hits filed as inhibitors; actives 0.05% (n = 340,000); AID 493014; active means well fitted inhibition curve with a large enough effect in the signal ratio, with a control signal flat, not every such curve was filed as active; inconclusive means small, poorly fitted or top-dose-only effect, or effect the other way, or a change in a side signal; the % refers to the signal ratio;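 further: potency means the concentration at half of the fitted maximal effect; plate controls were basal doxycycline-induced cells for no effect and cells given 10 µM MG132 for full effect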
#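 TMD8 human ABC-DLBCL cells with doxycycline-inducible IκBα–green luciferase fusion and unfused red luciferase, in 0.5% FBS medium; compounds up to 46 uM, 4 h at 37C. Green/red luminescence ratio, filter-overlap corrected, fitted to concentration-response curves.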
# IL1B secr inh: inhibitors of inflammasome signaling (IL-1 beta secretion). THP-1 LPS/ATP IL-1B secretion, AlphaLISA, 16 h; stronger effect = lower value. activity change, % at 57.5 µM. actives 4.7% (n = 360,000). AID 743279; in the data active means activity change below about -50%; inconclusive means mostly about -30% to -49%; further: on the % scale 0 is the no-effect control and ±100 the full control effect
#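 Secreted IL-1B measured by AlphaLISA bead assay after 16 h compound exposure of THP-1 cells; compounds (final up to 57.5 uM) added 1 h before LPS (250 ng/mL) and ATP (1.25 mM) stimulation; lower signal means less secretion.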
# SW480 rereplic: DNA re-replication induction in SW480 cells; SW480 DNA re-replication, Hoechst DNA content imaging, 48 h; Potency, µM (series often up to 46.1 µM), inactives show at the highest dose re-replication activation, hits mostly activators; actives 1.8% (n = 340,000); AID 624297; further: potency means the concentration at half of the fitted maximal effect; % of control where 0% means no effect; nearly all actives have a fitted effect of over 55% in size
#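 Image-based read-out: total Hoechst fluorescence of nuclei (405 nm excitation, 500-530 nm emission), with hits raising the fraction of high-intensity nuclei. SW480 colon cells incubated 48 hr with compounds at 37 C.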
# MCF10A rereplic: inducers of DNA re-replication in MCF 10A breast cells | MCF 10A DNA re-replication, Hoechst nuclear intensity, 48 h | Potency, µM (highest dose often 46.1 µM), for inactives: at the top dose activity, positive = re-replication, most hits filed as activators | actives 2.9% (n = 350,000); further: potency means the concentration at half of the fitted maximal effect; % of control where 0% means no effect; nearly all actives have a fitted effect of over 50% in size
# DT40 TDP1 CPT: growth inhibition of DT40 Tdp1-/-;hTDP1 cells with camptothecin (screen for TDP1 inhibitors); actives 12% (n = 420,000); Potency, µM (titrated, usually from 46.2 µM), inactives show at the highest dose activity change, negative = growth inhibition, most hits filed as inhibitors; chicken DT40 Tdp1-/-;hTDP1 cells + 20 nM CPT, ATP luminescence, 48 h; further: potency means the concentration at half of the fitted maximal effect; on the % scale 0 is the no-effect control and ±100 the full control effect; nearly all actives have a fitted effect of over 55% in size
#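 Cell growth measured by CellTiter-Glo luminescence after a minimum 48 h, 37 C compound exposure with 20 nM CPT in Tdp1-knockout DT40 cells stably expressing hTDP1, seeded 400/well; qHTS titration format.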
# * = called active by the depositor; i = inactive; ? = inconclusive; . = no result given; [ ] = another dose, or the depositor's remark. Hits are enriched below; roughly 19% of the tested compounds scored in any of these assays. Unless noted, the call rests on the fitted dose curve; in most records, active means well fitted curve in the direction sought with a large enough effect; inconclusive means small, poorly fitted or top-dose-only effect, or another doubt; inactive means no such curve, though single readings can be large; an effect the other way counts as inactive or inconclusive.
SMILES,TDP1 cell noCPT,BCR signal inh,IL1B secr inh,SW480 rereplic,MCF10A rereplic,DT40 TDP1 CPT
O=C(Nc1ccc(N=Nc2ccccc2)c(NC(=O)C2CCCO2)c1)C1CCCO1 (configuration not stated),21µM*,?,-83*,2%,?,8.2µM*
O=c1[nH]cc(-c2ccc(Br)cc2)n1Cc1ccccc1,?,-17%,2,-6%,?,?
O=C(COc1ccc(/C=N/NC(=O)c2cc3ccccc3o2)cc1Cl)Nc1ccccc1,6.5µM*,0%,-98*,8%,?,5.2µM*
COc1cccc(N2CCc3c(C)nc4ccc(Cl)cc4c32)c1,7.3µM*,-1%,-96*,?,?,10µM*
COc1ccc(Cc2nnc(NC(=O)c3ccccc3[N+](=O)[O-])s2)cc1,-18%,0%,1,-75%,23µM*,-23%
COc1ccc(S(=O)(=O)N(CCN2CCOCC2)Cc2cc(OC)ccc2OC)cc1,13µM*,0%,?,-1%[9.22 µM],-3%,-13%
Cc1ccc(-c2noc(CCCC(=O)Nc3cccnc3)n2)cc1,21µM*,16%,45,-15%,12%,?
CC(=O)Nc1ccc(/C=C/c2nc3ccccc3s2)cc1,11µM*,.,.,.,.,?
CC(C)c1ccc(NC(=O)c2ccccc2NC(=O)C2CCCCC2C(=O)O)cc1 (configuration not stated),-20%,-10%,-18,-2%,-8%,-7%
COc1cc(CCC(=O)Nc2cc(C)cc(C)c2)cc(OC)c1OC,16µM*,-11%,24,14%,1%,-25%
COc1ccc(/C=C(/NC(=O)/C=C/c2ccccc2)C(=O)NCCCCCC(=O)O)cc1,10%,-19%,7,-40%,6%,0%
COc1ccc(Cl)cc1NC(=O)CN(C)CC(=O)Nc1ccccc1-c1ccccc1,23µM*,?,-3,8%,?,18µM*
CCN(CCCNC(=O)c1cc2c(=O)n(CC)c3ccccc3c2s1)c1ccccc1,18µM*,.,.,.,.,?
O=C(NCCN1CCOCC1)/C(=C/c1ccco1)NC(=O)c1ccccc1,-1%,3%,-3,0%,27%,-4%
COc1ccc(C(C(=O)NC2CCCCC2)N(Cc2cccnc2)C(=O)c2snc(C(N)=O)c2N)cc1 (configuration not stated),-10%,2%,7,1%,-2%,-20%
CCC1=C(OC(=O)N(CC)CC)N2C(=O)OC(=NCC3CC3)[C@]2(Cc2ccccc2)[C@H]2C1=CC[C@H]1C(=O)N(C)C(=O)[C@H]12,18µM*,-7%,0,28%,-13%,18µM*
Cc1cc(SCC(=O)NC2CC2)nc2ccccc12,-8%,?,-6,-9%,19%,2%
CCCn1c2ccc(F)cc2c2nnc(SCCN3CCOCC3)nc21,?,-2%,2,-3%,8%,18µM*
COc1ccc(C(=O)N/C(N)=N/c2nc3ccccc3o2)cc1,-26%,3%,7,17%,?,-25%
COc1cccc(NC(=O)C(=O)NCC2CCCN2S(=O)(=O)c2cccs2)c1 (configuration not stated),-58%,.,-7,.,.,-46%
CN(C(=O)c1cc(COc2ccc(F)c(F)c2)on1)C1CCOC1 (configuration not stated),-19%,2%,0,2%,-3%,?
O=C(CCCOc1ccccc1)Nc1nc2ccccc2[nH]1,-26%,0%,-6,7%,20%,-3%
COc1ccc(-c2cc3nc(-c4ccc(Br)cc4)cc(C(F)(F)F)n3n2)cc1,-1%,.,.,.,.,5%
CCc1ccc(CNC(=O)C2CCN(C(=O)N3CC(CC)Oc4ccc(C)cc43)CC2)cc1 (configuration not stated),21µM*,.,.,.,.,21µM*
CCOc1cc(C(=O)N2CCC(CC3CC(c4ccccc4)=NO3)(C(=O)NCc3ccc(OC)cc3)CC2)cc(OCC)c1OCC (configuration not stated),16µM*,.,?,8%,3%,?
SMILES,TDP1 cell noCPT,BCR signal inh,IL1B secr inh,SW480 rereplic,MCF10A rereplic,DT40 TDP1 CPT
Cc1c(N=C2N=C(NC(=O)c3ccc(F)cc3)c3ccccc32)c(=O)n(-c2ccccc2)n1C,23µM*,?,-8,-13%,-14%,16µM*
O=C(CSc1nc(O)cc(=O)n1-c1ccccc1)Nc1ccc(Br)cn1,-16%,?,-5,5%[1.84 µM],6%,-6%
O=C1c2ccccc2C(=O)c2c1cccc2N1CCOCC1,?,5%,-81*,-2%,8%,?
COC(=O)c1ccc(-c2c(-c3ccccc3)ncc3cc(F)ccc23)cc1,26µM*,0%,45,2%,?,13µM*
Cc1ccc(NC(=S)NCc2ccc3c(c2)OCO3)c(C)c1,21µM*,-1%,?,-2%,15%,?
CCOC(=O)C1(NC(=O)C2(N3C(=O)c4ccccc4C3=O)CCCC2)CCCC1,3%,.,3,12%,-1%,-1%
CCC(C(=O)OCC(=O)c1ccc2c(c1)NC(=O)CO2)c1ccccc1 (configuration not stated),21µM*,5%,-18,-8%,26%,-18%
CCOC(=O)c1cc(COc2cc(Cl)cc(Cl)c2)on1,0%,-2%,16,-11%,-2%,11%
COc1cc(CNCC(C)C)cc(Br)c1OCC(=O)Nc1ccccc1,?,6%,-7,-12%,2%,?
O=C1CC(C(=O)N2CCN(c3ccccn3)CC2)CN1Cc1ccccc1Cl (configuration not stated),-3%,4%,-12,6%,0%,-2%
CC1CC(C)CN(c2oc(-c3ccc(OCc4ccccc4Cl)cc3)nc2C#N)C1 (configuration not stated),?,.,.,.,.,-11%
Cc1ccc2c(c1)C(c1ccc(N3CCOCC3)cc1)=NNC(c1cccs1)=N2,?,-3%,?,10%,?,?
CCc1ccccc1NC(=O)Cn1nc(CC)n2c(cc3sccc32)c1=O,?,.,.,.,.,-21%

# Compound activity: PubChem, National Center for Advancing Translational Sciences (NCATS)
